Screens deposited in PubChem BioAssay by National Center for Advancing Translational Sciences (NCATS).
BAZ2B block: qHTS Assay for Inhibitors of BAZ2B | Bromodomain adjacent to zinc finger domain protein 2B (Homo sapiens), Q9UIF8 | 360,000 tested, 4.4% active | AlphaScreen BAZ2B-H3K14Ac peptide displacement | Potency, µM (series often up to 114 µM), for the others: top-dose activity change, negative = inhibition, hits mostly inhibitors; further: potency means the concentration at half of the fitted maximal effect; on the % scale 0 is the no-effect control and ±100 the full control effect; nearly all actives have a fitted effect of over 60% in size
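AlphaScreen luminescence quantifies BAZ2B engagement of H3K14Ac peptide; the protein and biotinylated peptide are both at 50 nM final, buffer PBS pH 7.4 with 0.01% Tween-20, all steps at room temperature.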
G9a block: qHTS Assay for Inhibitors of Histone Lysine Methyltransferase G9a; Potency, µM (doses to about 102 µM), inactives show at the highest dose activity, negative = inhibition, most hits filed as inhibitors; Histone-lysine N-methyltransferase EHMT2 (Homo sapiens), Q96KQ7; G9a H3K9 monomethylation, AlphaScreen, 2 h; AID 504332, 2011; 350,000 tested, 8.8% active; further: potency means the concentration at half of the fitted maximal effect; on the % scale 0 is the no-effect control and ±100 the full control effect; nearly all actives have a fitted effect of over 75% in size
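Signal arises when biotinylated H3K9 peptide, once monomethylated, bridges streptavidin donor and antibody-captured acceptor beads. Enzyme at 20 nM was preincubated 15 min with test compounds; peptide 500 nM and SAM 20 uM then reacted for 2 h.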
Six1-Eya2 inh: qHTS Assay for Inhibitors of the Six1/Eya2 Interaction | Homeobox protein SIX1 (Homo sapiens) + Protein phosphatase EYA2 (Homo sapiens), … | AlphaScreen GST-Six1/His-Eya2 binding, biochemical; stronger effect = lower value | activity change, % (test concentration not listed) | 360,000 tested, 0.56% active | AID 651725, 2012; in the data active means activity change below about -65%; inconclusive means mostly about -30% to -63%; further: on the % scale 0 is the no-effect control and ±100 the full control effect
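AlphaScreen with GST-Six1 and His-Eya2 (5X mix: 250 nM and 500 nM), glutathione donor and nickel acceptor beads; buffer 50 mM Tris pH 8.0, 300 mM NaCl, 1 mM TCEP; 1 h at 37 C in the dark.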
JMJD2A Tudor inh: qHTS Assay for Inhibitors of JMJD2A-Tudor Domain | Lysine-specific demethylase 4A (Homo sapiens), O75164 | AlphaScreen JMJD2A-Tudor / H3K4me3 peptide binding | Potency, µM (series often up to 114 µM), inactives show at the highest dose activity change, negative = inhibition, most hits filed as inhibitors | 390,000 tested, 4.4% active | AID 504339, 2011; further: potency means the concentration at half of the fitted maximal effect; on the % scale 0 is the no-effect control and ±100 the full control effect; nearly all actives have a fitted effect of over 50% in size
CtBP-E1A blk: qHTS Assay for Inhibitors of the CtBP/E1A Interaction. AlphaScreen GST-E1A/His-CtBP binding, 1536-well; stronger effect = lower value. activity change, % (no concentration beside the values). CtBP / adenovirus E1A interaction (AlphaScreen). 340,000 tested, 0.49% active; in the data active means activity change below about -65%; inconclusive means mostly about -30% to -63%; further: on the % scale 0 is the no-effect control and ±100 the full control effect
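Steps: dispense buffer (Tris pH 8.0, NaCl 300 mM, TCEP 1 mM, BSA, Tween 20); add 5X protein mix (GST-E1A, His-CtBP, 125 nM each); pin 23 nL compound; 2 h at 37 °C, dark; add 5X beads (50 ug/mL); 1 h; read.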
HP1b chromo inh: HTS for Inhibitors of HP1-beta Chromodomain Interactions with Methylated Histone Tails; AlphaScreen HP1-beta / biotin-H3K9me3 peptide binding; Potency, µM (top dose mostly 114 µM), without a hit: at the highest dose activity change, negative = inhibition, actives largely listed as inhibitors; 390,000 tested, 0.56% active; AID 540317, 2011; further: potency means the concentration at half of the fitted maximal effect; nearly all actives have a fitted effect of over 70% in size
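AlphaScreen: HP1-beta (50 nM) preformed 30 min with biotin-H3(1-18)K9me3 peptide (50 nM) in PBS pH 7.4, 0.01% Tween-20. Compound added for 30 min at RT, then streptavidin donor/nickel chelate acceptor beads (10 ug/mL) for 30 min.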
Numbers without * were called inactive; u = inconclusive; x = not tested or not shown; ! = a repeat was not active; [ ] = dose if it differs, or a comment. Compounds with a hit are over-represented: about 10% of the library has one in this group of screens. Unless noted, the call rests on the fitted dose curve; in most records, active means well fitted inhibition curve with a large enough effect; inconclusive means small, poorly fitted or top-dose-only effect; inactive means no such curve, though single readings can be large or run the other way.

SMILES	BAZ2B block	G9a block	Six1-Eya2 inh	JMJD2A Tudor inh	CtBP-E1A blk	HP1b chromo inh
O=C(C[n+]1ccccc1)N/N=C/c1c(F)cccc1Cl	56.2µM*	-3.8%	0.5	-11.0%	x	27.6%
CO/N=C/C1C(=O)NN=C1c1ccccc1 (configuration not stated)	u	u	1.3	12.6µM*	3.4	17.2%
CCOC(=O)C1C(C#N)=C(N)OC(C)=C1c1ccncc1 (configuration not stated)	6.0%	u	11.1	-20.1%	-8.3	34.6%
O=C1NN(c2ccccc2)C(=O)/C1=C\c1cccn1-c1ccc(Cl)c([N+](=O)[O-])c1	-25.7%	-18.4%	-2.3	u	-1.5	-12.1%
CCN(CC)c1ccc(C2C(C(=O)OCCOC)=C(C)NC3=C2C(=O)CCC3)cc1 (configuration not stated)	-9.4%	4.47µM*	-0.7	-34.8%	2.7	46.3%
NCCCC(N)(C(=O)O)C(F)F (configuration not stated)	u	7.08µM*!	3.6	-2.2%	8.0	18.7%
Cc1cc(C)nc(N/N=C/C=C/c2ccccc2)n1	-32.4%	50.1µM*	-3.6	-25.0%	-6.9	31.4%
COc1cccc(C(=O)NC(=S)Nc2ccc3oc(=O)ccc3c2)c1	3.4%	39.8µM*	-9.6	-26.1%	-23.4	17.3%
Cn1c(CN2CCCC2)nc2cc(NS(=O)(=O)c3ccccc3)ccc21	-2.5%	-14.5%[59 µM]	0.5	-22.1%	8.4	24.3%
Cc1c(C(=O)OCc2ccccc2)[nH]c2c1C(=O)CC(c1ccco1)C2 (configuration not stated)	50.1µM*	u	-12.7	25.1µM*	-1.4	70.8µM*
Cc1ncc(CO)c2c1OC(C)(C)OC2	10.1%	-1.6%	6.2	-13.4%	5.3	20.1%
CCN1CCN(Cc2c(O)ccc3cc(-c4ccc(OC)cc4)c(=O)oc23)CC1	29.5%	-8.8%[59 µM]	x	19.2%	x	48.5%[57 µM]
CCOC(=O)c1c(NC(=O)c2noc3c2CC(C(C)(C)C)CC3)sc2c1CCCC2 (configuration not stated)	-1.6%	2µM*	x	79.4µM*	x	u
CC1S/C(=N/N=C2CCCCC2)NC1=O (configuration not stated)	50.1µM*	31.1%[59 µM]	-7.4	u	-15.1	43.7%
O=C(NNc1ccccc1)C(=O)NNS(=O)(=O)c1ccc(CCCl)cc1	u	44.7µM*	-0.9	-18.9%	0.6	50.5%
CCCCc1ccc(NC(=O)c2ccc3c(c2)CCN3S(=O)(=O)c2ccccc2)cc1	-2.4%	-2.1%[59 µM]	x	-20.8%	x	-0.2%
COc1ccc(NS(=O)(=O)c2cccc(C(=O)N3CCN(Cc4ccc5c(c4)OCO5)CC3)c2)cc1	-22.8%	u	-28.1	-20.0%	-9.6	18.5%
O=C(N=Nc1c(O)n(Cc2ccccc2)c2ccccc12)c1ccc(O)cc1	-4.7%	14.6%[59 µM]	u	-18.6%	-19.4	14.9%
CCOc1ccccc1NC(=O)COC(=O)CNS(=O)(=O)c1ccc(C)cc1	13.2%	13.6%[59 µM]	3.3	-8.0%	-7.6	-3.7%
OCC[C@@H]1C[C@H](O)[C@@H](O)[C@@]2(CCc3ccccc3O2)O1	-23.9%	79.4µM*	5.4	-16.4%	8.3	55.8%
CC(=O)N1CCC2(CC1)C/C(=N\NC(=S)Nc1ccccc1C)c1cc(O)ccc1O2	-31.0%	31.6µM*	-8.1	u	-11.0	u
COc1ccccc1C1C=C(c2ccc(Cl)cc2)Nc2nc(NS(C)(=O)=O)nn21 (configuration not stated)	2.9%	50.1µM*	x	x	x	x
O=C(O)c1cc(O)c2c(c1)[O][Bi][O]2	x	1µM*	x	x	x	x
O=C(COc1ccc(Br)cc1F)NC1CC1	x	x	1.0	6.2%	11.4	45.4%
CCN1CCN(c2cc(C)c3cc(NC(=S)NCCCN4CCc5ccccc5C4)ccc3n2)CC1	u	31.6µM*	-5.5	u	-23.1	-11.5%
SMILES	BAZ2B block	G9a block	Six1-Eya2 inh	JMJD2A Tudor inh	CtBP-E1A blk	HP1b chromo inh
Cc1nnc(SCC(=O)NNC(=O)COc2ccc(Cl)cc2)n1C	-15.6%	7.4%	7.6	-14.1%	-4.7	65.9%
COc1ccc(NS(=O)(=O)c2ccc3[nH]c(=O)[nH]c3c2)cc1	u	u	-1.0	-11.3%	2.9	34.6%
CC1CCCN(S(=O)(=O)c2cc3c4c(c2)CC(=O)N4CCC3)C1 (configuration not stated)	-5.2%	14.2%[59 µM]	x	-11.0%	x	-7.9%
CNCCc1cnc(CCC(c2ccccc2)c2ccccc2)[nH]1	x	10µM*	x	x	x	x
c1ccc(-n2cnc3cc(NCc4ccncc4)ccc32)cc1	u	u	-9.3	56.2µM*	-9.9	10.7%
O=C(Cc1ccccc1)Nc1nnc(-c2ccco2)o1	28.2µM*	10.4%	-21.8	44.7µM*	-10.5	19.7%
CC(Oc1ccc(Br)cc1)C(=O)N(C)CC(=O)Nc1ccc(N2CCOCC2)cc1 (configuration not stated)	-9.7%	50.1µM*	-5.2	-31.1%	-2.8	20.0%
CC1=NN(c2ccc(C)cc2)C(=O)/C1=C/c1ccc(-c2cc([N+](=O)[O-])ccc2O)o1	2.4%	x	-2.3	31.6µM*	x	31.6µM*
C=CCCC(=O)Nc1nc(C)c(-c2csc(Nc3cccc(OC)c3)n2)s1	u	u	-8.3	u	-11.0	-11.9%
N=C1S/C(=C\c2ccc(-c3cccc(Cl)c3)o2)C(=O)N1c1nccs1	-31.5%	3.55µM*	-17.5	u	-1.2	-14.7%
Cc1[nH]n(-c2ccccc2)c(=O)c1CCO	1.6%	x	15.4	4.2%	-16.1	35.8%
COc1ccc(S(=O)(=O)N2CCN(Cc3ccc4c(c3)OCO4)CC2)cc1	u	-5.5%	-3.1	-27.3%	-1.3	18.1%
COC(=O)C[C@@H]1C=C[C@@H](NS(=O)(=O)c2ccc(OC)cc2)[C@@H](CO)O1	x	x	1.7	x	2.0	x
Cn1c2cc(C(=O)O)sc2c2cnn(Cc3ccccc3F)c(=O)c21	x	x	x	-24.7%	x	x
Fc1ccccc1N1CCN(CCCc2ccccc2)CC1	u	35.5µM*	-2.4	22.4µM*	0.9	u
COc1ccc(CN2CCN(Cc3ccco3)CC2)c(OC)c1	39.8µM*	39.8µM*	5.3	3.16µM*	-2.1	u
Cc1cc(C)c2c(=O)n3c(nc2c1)C(CC(C)C)NC(=O)c1cccnc1-3 (configuration not stated)	x	x	-0.5	x	-5.8	x
Cc1ccc(N/C=C/C(=O)c2cccs2)cc1	-6.5%	-46.0%	1.8	-9.3%	-1.9	33.7%
